Source: PubChem (several laboratories)
Compounds with a hit are over-represented: about 12% of the library has one in this group of screens.
m-calpain inh = inhibitors of pig calpain II | 220,000 compounds, 0.37% hits | AID 1236 | purified calpain II, fluorogenic peptide substrate, 30 min | inhibition, % at 16 µM;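 active means inhibition above about 50%, limit read from the data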
ROMK primary = modulates human ROMK potassium channel activity. P48048. Tet-inducible ROMK, thallium flux fluorescence; actives lie on both sides. B-score at 10 µM. 130,000 compounds, 2% hits;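 active means signal ratio slope over the read window, or its plate-corrected B-score, at least 3 SD from the plate mean, either direction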;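 further: B-score of the F/F0 ratio slope over 7 to 12 s after thallium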
WT yeast gro inh = growth inhibition of WT yeast, mitochondrial fusion screen | mitochondrial fusion phenotypic screen, WT strain | 190,000 compounds, 2.1% hits | inhibition, % at 10 µM | AID 1362; in the data active means inhibition above about 58%; tested in S. cerevisiae
Cl transport mod = KCC2 (human) Cl- transport modulation; Q9H2X9; KCC2 cells, thallium flux FluoZin-2 fluorescence; AID 1456; B-score of Tl+ flux slope (higher = more flux/activation; lower = inhibition) at 10 µM; 190,000 compounds, 2.2% hits;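 active means thallium flux slope and its plate-corrected score both differing from the plate sample mean at a set confidence after two filtering rounds, in either direction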;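 further: slope of fluorescence scaled to starting intensity during 10 to 20 s after thallium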
Lmaj promast = inhibitors of Leishmania major promastigote growth; Leishmania major promastigotes, resazurin fluorescence viability; inhibition, % at 10 µM; 200,000 compounds, 9% hits; AID 1063; in the data active means inhibition above about 50%;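 further: promastigotes grown with compound for 44 hours at 28 °C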
ROMK hit retest = retested hit modulating human ROMK potassium channel; ROMK thallium flux, fluorescence ratio; hits give low values; 3,000 compounds, 54% hits; shares compounds with ROMK primary; normalized thallium flux (F/F0 slope) at 10 µM;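 active means Flux at 10 µM at least 3 SD below or above vehicle control mean in one or both replicates; inconclusive means no clear call, values can overlap the other calls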
Numbers without * were called inactive; i = inactive; ? = inconclusive; . = no result shown.

SMILES	m-calpain inh	ROMK primary	WT yeast gro inh	Cl transport mod	Lmaj promast	ROMK hit retest
COc1cc(OC)cc(C(=O)Oc2c(CN3CCOCC3)cc(Cl)c3cccnc23)c1	3.8	.	.	-1.36	.	.
O=S(=O)(Nc1cnc2ccccc2c1)N1CCCCCC1	-9.3	.	2.8	.	1.7	.
CCC(NC(=O)N(Cc1ccccc1)Cc1ccc2c(c1)OCO2)(C(F)(F)F)C(F)(F)F	-4.3	.	-2.8	0.151	67.0*	0.077
CCCC(=O)Nc1ccc(-c2ccc(NC(=O)CCC)cc2)cc1	-10.9	0.795	8.8	0.985	-1.8	.
CCN(CC)S(=O)(=O)c1cccc(NC(=O)CN(C)Cc2cccc(OC)c2)c1	5.9	.	.	.	.	.
Clc1ccc(-c2c[n+](Cc3ccc(Cl)cc3Cl)c3n2CCCCC3)cc1	7.0	.	.	.	.	0.0552*
COc1ccccc1NC(=O)c1ccc(S(=O)(=O)N2CCOCC2)cc1	15.5	-0.871	6.8	.	3.4	.
CCN(CC)S(=O)(=O)c1cccc(-c2nnc(SCC(=O)NC)n2N)c1	-18.1	.	-5.0	0	-7.1	.
COc1cc2cc(C(c3nnnn3C(C)(C)C)N3CCc4ccccc4C3)c(=O)[nH]c2cc1OC (centres undefined)	-128.4	-3.62*	-0.8	-0.889	27.5	?
Cc1nc2nc(-c3cccs3)cn2nc1C	i	-8.54*	-0.8	i	-0.3	0.0417*
CCOc1nc(NC(=O)NC(=O)c2ccccc2)nc(-c2ccccc2)n1	30.8	.	9.4	0.776	-4.5	.
CCc1nnc(NC(=O)C2CCN(c3nc(C)cc(C)n3)CC2)s1	-23.9	2.17*	4.8	.	1.5	0.0708
O=[N+]([O-])c1ccc(O)c(/C=N/n2c(CO)nc3ccccc32)c1	-4.4	.	.	-1.52	.	.
CCNC(=O)c1ccccc1NC(=O)c1cccc(S(=O)(=O)N2CCC(C)CC2)c1	14.4	.	8.9	-0.497	17.3	0.0719
CCOC1=C/C(=C/c2c(N)n3nc(-c4ccccc4)sc3nc2=O)C=CC1=O	-71.8	-3.54*	9.6	-1.78	11.8	0.0439*
CCCn1c(NC(=O)c2cccc(S(=O)(=O)N3CCCC3)c2)nc2ccccc21	8.8	.	11.2	0.000573	33.5	0.0832
N#C/C(=N\Nc1cccc2ccccc12)c1nnc2n1CCCCC2	-49.0	.	4.1	-0.0276	-1.2	0.0587*
COc1ccc(S(=O)(=O)NC(C(=O)NCCc2ccccn2)C(C)C)cc1 (centres undefined)	13.7	.	-18.6	1.56	1.4	.
COc1ccccc1N1CCN(C(=O)CSc2nnc3c4ccccc4nc(Cc4ccccc4)n23)CC1	-10.8	.	16.9	-0.883	20.4	0.0817
CC(C)(C)c1csc(Sc2ccc([N+](=O)[O-])cn2)n1	-15.3	-1.19	.	0.13	.	.
CO/N=C\CC(=O)Nc1ccc(Cl)c(Cl)c1	-36.9	4.71*	13.7	0.00627	-1.1	0.0819
CC1=CC(C)(C)NC(=S)N1c1ccc(C)c(C)c1	9.0	-0.0986	16.2	0.338	10.1	.
CCOC(=O)C1=c2/c(=C/c3ccccc3OC)c(N)c(C#N)n2C(=O)C(c2ccccc2OC)S1 (centres undefined)	30.3	0.767	9.7	.	-1.0	.
CC(=O)C(Cl)C(=O)Nc1ccccc1 (centres undefined)	11.4	-5.38*	-15.6	1.49	3.0	0.046*
CSCCC(NS(=O)(=O)c1ccc(Cl)cc1)C(=O)OCC(=O)N1CCOCC1 (centres undefined)	-12.2	6.32*	-13.0	0.866	-7.3	0.094
SMILES	m-calpain inh	ROMK primary	WT yeast gro inh	Cl transport mod	Lmaj promast	ROMK hit retest
CCCN(CCC)S(=O)(=O)c1ccc(Cl)c(OC)c1	26.7	-16*	-6.8	-0.363	5.2	?
COc1ccc(Cn2nc(-c3ccccc3)c(N3CCCCC3)cc2=O)cc1	72.4*	-4.42*	71.4*	-0.166	22.3	?
CCOC(=O)c1c(CSc2ccc(C)cc2)n(C)c2cc(Br)c(O)c(CN(C)C)c12	-5.8	.	55.7	.	70.6*	0.0515*
COCCNC(=O)CSc1cc(=O)n(C)c2cc(Cl)ccc12	-4.5	-9.77*	-13.5	-1.64	3.1	0.0844
COC(=O)Nc1ccc(S(=O)(=O)Nc2ccc(C(=O)O)cc2)cc1	9.5	0.584	-9.8	-0.0924	-5.6	.
CN1CCNC(=O)C1CC(=O)NCCc1ccccc1F (centres undefined)	-10.6	0.405	0.3	1.19	-5.4	.
COc1ccc(CC(=O)N2CCCc3ccccc32)cc1	0.1	.	4.9	0.385	-4.4	0.0774
Cc1cccc(-n2ncc3c(NCc4cccnc4)ncnc32)c1	-10.5	.	8.6	-0.493	.	.
CCN(C#N)c1nc(NC(C)C)nc(NC(C)(C)C)n1	-23.1	-7.84*	-7.7	-0.166	0.5	0.077
CCc1sc(NC(C)=O)nc1-c1ccccc1	-10.0	-1.61	-22.7	-0.0184	-2.0	.
Cc1cc(Cl)c(OCCCNCc2ccccc2)c(Br)c1	-3.8	-5.18*	-14.4	-0.675	84.1*	0.0529*
Cc1[nH]n(-c2ccc(Br)cc2)c(=O)c1C=Nc1ccc(S(=O)(=O)Nc2nccs2)cc1	19.9	.	11.7	0.62	-1.3	0.0862
CN(C)C(=S)c1ccccc1	-4.3	.	.	0.469	.	0.0741
Cc1cc(C(=O)OCC(=O)N2c3ccccc3CC2C)c(C)o1 (centres undefined)	11.3	-1.36	-12.9	-1.76	2.6	?
CC1CC(C)CN(CCCNC(=O)c2csc3c2CCCC3)C1 (centres undefined)	3.1	-2.96*	21.2	-0.185	92.5*	0.0635*
O=C(O)c1cc(=O)[nH]c2c(Cl)cccc12	-57.8	0.855	-6.3	0.292	-5.3	.
COc1cc(C(=O)Nc2ccc3c(c2)CCN3C(C)=O)cc(OC)c1OC	-12.6	4.46*	-3.6	1.9	-2.9	0.0794
CCOc1ccc(N2CC(=O)N/C2=N\c2nc(C)cc(C)n2)cc1	28.6	.	-12.7	-0.332	14.4	0.0769
COC(=O)C1=C(C)N(c2ccc(Cl)cc2)/C(=C/c2cccs2)C1=O	27.1	.	15.0	0.0205	36.2	.
CCCNC(=O)c1nnsc1S(=O)(=O)c1ccc(Cl)cc1	20.3	-4.87*	84.6	-0.799	17.7	0.0474*
COc1ccc(S(=O)(=O)NCC2CCCN(C(=O)c3cccnc3)C2)cc1 (centres undefined)	-25.4	0.567	-13.6	-0.328	-4.0	.
COc1ccc(OCC(=O)Nc2ccccc2C(=O)N2CCOCC2)cc1	-15.8	2.97*	-1.5	0.141	-4.0	0.0804
Cn1cnc2cc(NC(=O)c3ccc(Cl)cc3)ccc21	12.9	.	16.1	-0.0501	5.6	0.0819
CN1CCCC(OC(=O)/C(C#N)=C/c2ccccc2)C1 (centres undefined)	24.2	0.0391	14.8	-0.398	-9.3	.
O=C(O)Cc1ccc(N=Cc2c(O)ccc3ccccc23)cc1	1.5	.	10.2	-3.36	-7.8	0.0809
Cc1cc(Cl)c(S(=O)(=O)Nc2ccc3c(c2)OCCO3)cc1OCC(=O)NC1CCCCC1	-45.1	-3.16*	-1.2	-0.064	99.1*	0.0664*
